Source: PubChem BioAssay
D2 ag-1: HTS Assay for Allosteric Agonists of the Human D2 Dopamine Receptor: Primary Screen for Agonists. D(2) dopamine receptor (Homo sapiens), P14416. 340,000 compounds, 0.53% hits. activation, % at 2 µM. AID 485358, 2010. HEK293 T-REx D2 cells, calcium flux agonist mode;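 active = activation over 3 SD above normal in the single-dose calcium agonist read, cut at about 30% in these data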; note: 0% is about no effect
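Agonism is scored from calcium flux in a force-coupled, inducible HEK293 cell line expressing D2, read kinetically for 180 s after compound addition against dopamine controls.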
B2AR arrestin: qHTS assay of beta-arrestin-biased ligands of beta2-adrenergic receptor | Beta-2 adrenergic receptor (Homo sapiens), P07550 | beta-arrestin recruitment to beta2AR, cell-based reporter | Potency, µM (highest dose often 46.1 µM), inactives show top-dose activation, usual class: activators | 330,000 compounds, 0.02% hits | AID 492947, 2010;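 note: potency is the fitted concentration of half-maximal effect; 0% = DMSO controls and full agonism = EC100 isoproterenol or metaproterenol; nearly all actives have a fitted effect of over 65% in size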
Target sequence (P07550 whole entry, looked up): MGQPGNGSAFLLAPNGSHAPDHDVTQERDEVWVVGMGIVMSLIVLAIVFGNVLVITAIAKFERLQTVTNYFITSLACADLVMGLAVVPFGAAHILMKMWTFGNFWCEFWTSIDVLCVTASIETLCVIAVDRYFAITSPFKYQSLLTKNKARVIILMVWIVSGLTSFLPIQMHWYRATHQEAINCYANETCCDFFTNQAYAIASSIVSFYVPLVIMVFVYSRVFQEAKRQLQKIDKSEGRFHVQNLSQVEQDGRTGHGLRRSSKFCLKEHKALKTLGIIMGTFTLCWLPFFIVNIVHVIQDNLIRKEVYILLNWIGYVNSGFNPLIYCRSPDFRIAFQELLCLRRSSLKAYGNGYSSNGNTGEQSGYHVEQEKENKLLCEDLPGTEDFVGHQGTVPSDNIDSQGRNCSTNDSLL
D2 ag-2: Beta-Arrestin HTS for Positive Allosteric Modulators of the Human D2 Dopamine Receptor: Agonists; activation, % (no concentration beside the values); DiscoveRx PathHunter D2 beta-arrestin, luminescence, 90 min; 100% = 57 uM dopamine signal; AID 624465, 2012; D(2) dopamine receptor (Homo sapiens), P14416; 360,000 compounds, 0.084% hits; in the data active = activation above about 40%; inconclusive = between about 15% and that limit
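DiscoveRx PathHunter D2 beta-arrestin cells (2,100/well) attached overnight, then compound-stimulated 90 min at 37 C in HBSS/10 mM HEPES/0.1% Tween-20 buffer; beta-galactosidase complementation read by luminescence after 1 h at ambient temperature. Dopamine 57 uM final (EC100) as control.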
D2 PAM-1: Beta-Arrestin HTS for Positive Allosteric Modulators of the Human D2 Dopamine Receptor: Potentiators. D(2) dopamine receptor (Homo sapiens), P14416. DiscoveRx D2 beta-arrestin cells, luminescence, 90 min; 100% = 57 uM dopamine signal. potentiation, % (concentration not given with the values). 360,000 compounds, 0.23% hits. AID 624464, 2012; in the data active = potentiation above about 50%; inconclusive = mostly about 30% to 49%
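PathHunter beta-arrestin assay in DiscoveRx D2 cells. Compounds were added with an EC20 of dopamine (50 nM final) for 90 min at 37 deg C. Luminescence was read 1 h after detection reagent, with 57 uM dopamine as the EC100 control.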
D2 PAM-2: HTS Assay for Positive Allosteric Modulators of the Human D2 Dopamine Receptor: Primary Screen for Potentiators | 340,000 compounds, 0.34% hits | AID 485347, 2010 | HEK293 T-REx D2, calcium flux, EC20 dopamine potentiation | potentiation, % at 10 µM;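 active = potentiation over 3 SD above the plate norm, cut at about 30% in these data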; note: 0% is about no effect
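Tetracycline-induced HEK293 T-REx cells force-coupled to calcium signalling expressed D2; compounds were pin-added after a 10 s baseline, read kinetically 180 s, then an EC20 dopamine challenge followed with a further 180 s calcium read.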
D2 antag: HTS Assay for Allosteric Antagonists of the Human D2 Dopamine Receptor: Primary Screen for Antagonists. inhibition, % at 10 µM. 340,000 compounds, 2% hits. AID 485344, 2010. D(2) dopamine receptor (Homo sapiens), P14416. HEK293 TREx D2 cells, calcium flux, dopamine EC80; in the data active = inhibition above about 30%; inactive = below that, where a call was filed; note: 0% is about no effect
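Calcium mobilization kinetics were recorded at 1 s intervals in tetracycline-induced HEK293 T-REx D2 cells, first for 180 s after compound addition and then 180 s after EC80 dopamine.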
D3 ag: qHTS of D3 Dopamine Receptor Agonist: D3 Dopamine Receptor B-arrestin Agonist Confirmatory Assay | 2,300 compounds, 4% hits | DiscoveRx D3 beta-arrestin cells, luminescence, 90 min | shares compounds with D2 ag-1 | Potency, µM (series often up to 76.9 µM), for the others: at the highest dose activation, hits mostly activators;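 note: potency is the fitted concentration of half-maximal effect; 100% = dopamine control response; nearly all actives have a fitted effect of over 70% in size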
D2 ag-3: qHTS of D3 Dopamine Receptor Agonist: D2 Dopamine Receptor B-arrestin Agonist Counterscreen; shares compounds with D2 ag-1; DiscoveRx PathHunter D2 beta-arrestin, luminescence, 90 min; response scale: percent relative to full dopamine signal; Potency, µM (doses to about 76.9 µM), for inactives: top-dose activation, hits mostly activators; 2,300 compounds, 5.9% hits; AID 720507, 2013; note: potency is the fitted concentration of half-maximal effect; % of control where 0% means no effect; nearly all actives have a fitted effect of over 70% in size
* = called active by the depositor; u = inconclusive; x = no result given. Only some compounds are listed: those with a hit (about 2.4% of all), similar ones and a draw of the others. Unless noted, calls come from the whole dose curve; as a rule, active = well fitted activation curve with a large enough effect; inconclusive = small, poorly fitted or top-dose-only effect; inactive = flat fitted curve, though single readings scatter.

SMILES	D2 ag-1	B2AR arrestin	D2 ag-2	D2 PAM-1	D2 PAM-2	D2 antag	D3 ag	D2 ag-3
O=C(c1ccco1)N1CCN(CCOc2ccc(F)cc2)CC1	-2	0%	10	3	4	-13	x	x
O=C(CN1CCN(c2ccc(O)cc2)CC1)Nc1ccc2c(c1)OCCCO2	35*	-1%	7	15	-12	1	40µM*	35µM*
Cc1cc(C)n(CC(=O)c2cccc([N+](=O)[O-])c2)n1	0	0%	1	-4	-10	-10	x	x
O=C(c1ccco1)N1CCN(CCCCOc2cccc3ccccc23)CC1	76*	-3%	u	3	-26	84*	u	u
CCN1C=C(Cc2cccs2)C2=C(C1)C(c1cccs1)C(C#N)=C(N)O2 (centres undefined)	44*	11%	-1	-18	-31	81*	-4%	0%
O=C(Nc1ccccc1C(F)(F)F)N1CCN(c2ccccn2)CC1	50*	0%	-5	-1	-16	19	0%	5%
COc1ccc(S(N)(=O)=O)cc1C(=O)NCCCN1CCN(c2cccc(Cl)c2)CC1	56*	0%	10	-12	-19	50*	13%	24%
COc1cccc(C(=O)NNC(=S)NC2CCCCC2)c1	56*	1%	-8	-29	-20	31*	-4%	-5%
Cc1ccc(-c2ccc(=O)n(Cc3cccc(Br)c3)n2)cc1	0	0%	-3	-15	-2	-55	x	x
CC(Oc1ccccc1)C(=O)NC1CCCCCCC1 (centres undefined)	0	0%	4	-11	7	-12	x	x
COc1ccc([C@H]2CC(=O)C=C(c3ccc(O)cc3)C2)cc1OC	14	0%	1	10	9	-10	16%	9%
CCc1ccc(N(C(=O)c2snc(C(N)=O)c2N)C(C(=O)NC2CCCC2)c2ccncc2)cc1 (centres undefined)	0	0%	2	0	21	-16	x	x
COc1ccc(NC(=O)N2CCCC(c3ccccc3)C2)cc1 (centres undefined)	x	0%	9	-2	x	x	18%	21%
CCCC(=O)C1=C(O)C(C(=O)OC)C(C)(C)CC1=NC(C)(C)C (centres undefined)	0	0%	-3	-24	-3	17	x	x
CCCNC(=O)COC(=O)CCC(=O)c1cccs1	x	0%	2	1	14	x	x	x
N/C(=N\OC(=O)c1ccc(Cl)cc1Cl)c1ccccc1	-1	0%	u	u	-1	15	x	x
Cc1ccsc1/C=C1\Oc2cc(OCC(=O)c3ccccc3)ccc2C1=O	1	-2%	-5	1	-2	-16	x	x
COc1cc(NC(=O)CN2CC(c3ccccc3)CC2=O)cc(OC)c1 (centres undefined)	0	0%	1	-5	-16	17	x	x
COc1ccc(/C=N/NC(=O)CCN2CCN(c3ccccc3)CC2)c(OC)c1OC	80*	0%	u	-10	-24	84*	11%	u
C=CCn1c(-c2sc3nc(C)cc(C)c3c2N)n[nH]c1=S	-2	-1%	3	2	4	32*	13%	-13%
O=C(c1ccco1)N1CCN(C(=O)c2cc3cc([N+](=O)[O-])ccc3oc2=O)CC1	1	0%	1	-3	6	-13	x	x
CCCOc1ccc(/C=C/C(=O)N2CCOCC2)cc1	-1	3%	-1	-2	-5	-7	x	x
CCN(CCCn1c(=S)[nH]c2ncccc2c1=O)c1ccccc1	-1	0%	-2	-6	1	-2	x	x
COc1ccc([N+](=O)[O-])c(OC)c1C(=O)Nc1ccc(F)cc1F	0	-1%	0	-10	1	22	-6%	-2%
CCCSCCCNC(=O)c1cc2c(s1)CS(=O)(=O)C2	0	0%	-1	5	0	-5	x	x
SMILES	D2 ag-1	B2AR arrestin	D2 ag-2	D2 PAM-1	D2 PAM-2	D2 antag	D3 ag	D2 ag-3
COc1ccc([C@H](C)NC[C@H](O)c2ccc(O)c(NC=O)c2)cc1	33*	18µM*	-3	-17	-5	4	-1%	0%
Cn1cc(C(F)(F)F)nc1-c1ccc(OCC(O)CNCCOc2ccc(O)c(C(N)=O)c2)cc1 (centres undefined)	90*	x	u	23	-23	72*	u	u
CCCN1CCN(CCCNC(=O)c2ccc3c(=O)n(CCc4ccccc4)c(=O)[nH]c3c2)CC1	68*	0%	9	6	-23	31*	-3%	17%
COc1ccccc1NC(=O)CCC(=O)OCc1ccc(Br)cc1	-3	0%	-3	-4	5	4	x	x
C=CC[C@H]1Cc2c(cccc2[N+](=O)[O-])[C@H](CC=C)N1	36*	0%	u	13	x	59*	u	u
C#CCn1c2ccccc2c2nc3ccccc3nc21	0	0%	1	-1	14	-13	x	x
CC1(C)CC(=O)C(=Cc2cn(CCC#N)nc2-c2ccc(Cl)cc2)C(=O)C1	3	0%	0	-1	5	7	x	x
O=C(NC(NNc1ccc([N+](=O)[O-])cc1)(C(F)(F)F)C(F)(F)F)c1ccccc1Cl	x	0%	2	u	x	x	x	x
Cc1cccc(Nc2nc(N)c([N+](=O)[O-])c(N3CCCC(C)C3)n2)c1 (centres undefined)	1	0%	-8	-28	18	13	x	x
CCOC(=O)N1CCN(C/C(C)=C/c2ccccc2)CC1	63*	0%	u	22	-29	63*	11%	u
C/C=C/c1ccc(OCCN2CCc3ccccc3C2)c(OC)c1	-2	0%	-4	-17	-31	-10	x	x
CC1(C)OC2OC(C(=O)N/N=C/c3ccccc3F)C3OC(C)(C)OC3C2O1 (centres undefined)	1	-1%	7	-7	9	14	x	x
